We go through six compounds from PubChem BioAssay (NCATS).

Inconclusive results are not listed. Active and inactive are the calls of the source. Calls follow the shape of the dose curve; as a rule, active = well fitted inhibition curve with a large enough effect; inconclusive = small, poorly fitted or top-dose-only effect; inactive = flat fitted curve, though single readings scatter.
Potency is read from the fitted curve at half-maximal effect.

One assay can be described thus: qHTS profiling for inhibitors of Plasmodium falciparum proliferation (AID 504749). Also: nearly all actives have a fitted effect of over 60% in size. The settings on record: P. falciparum in erythrocytes, SYBR Green DNA, 72 h; parasite line A. An outline of the steps:
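Infected RBCs, 0.3% parasitemia/2.5% Hct final; cpd 72 h, 37 C, 5% CO2; lysis buffer with saponin/triton/SYBR Green I, o/n RT dark; FI 485/535; norm. to artemisinin (0.29 uM) and DMSO.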
Consider `NC(N)=NC(=O)Cc1c(Cl)cccc1Cl`, for which the Potency is 5.62 µM (active).

In the case of `O=C(CCCN1CCC(O)(c2cccc(C(F)(F)F)c2)CC1)c1ccc(F)cc1`, the Potency is 8.91 µM (active).

Take `OCCN1CCN(CCCN2c3ccccc3C=Cc3ccccc32)CC1`: the Potency was 8.91 µM (active).

In the case of `CCN(CC)CCCN(c1ccccc1)C1Cc2ccccc2C1`, the Potency was 4.47 µM (active).

As to `CCNC(=O)N1CCN(CCCC(c2ccc(F)cc2)c2ccc(F)cc2)CC1`, the Potency is 1.12 µM (active).

With `COC(=O)C1=C(C)NC(C)=C(C(=O)OC(C)(C)CN(C)CCC(c2ccccc2)c2ccccc2)C1c1cccc([N+](=O)[O-])c1` (configuration not stated), the Potency is 2 µM (active).

Staying with this assay, now noted: P. falciparum in erythrocytes, SYBR Green DNA, 72 h; parasite line B.
For `NC(N)=NC(=O)Cc1c(Cl)cccc1Cl`, the Potency is 5.01 µM (active).

As to `O=C(CCCN1CCC(O)(c2cccc(C(F)(F)F)c2)CC1)c1ccc(F)cc1`, the Potency was 8.91 µM (active).

Consider `OCCN1CCN(CCCN2c3ccccc3C=Cc3ccccc32)CC1`, for which the Potency was 11.2 µM (active).

Take `CCN(CC)CCCN(c1ccccc1)C1Cc2ccccc2C1`: the Potency was 7.08 µM (active).

For `CCNC(=O)N1CCN(CCCC(c2ccc(F)cc2)c2ccc(F)cc2)CC1`, the Potency was 1.26 µM (active).

In the case of `COC(=O)C1=C(C)NC(C)=C(C(=O)OC(C)(C)CN(C)CCC(c2ccccc2)c2ccccc2)C1c1cccc([N+](=O)[O-])c1` (configuration not stated), the Potency is 2 µM (active).
